Shown are actives, neighbours in structure and some others; about 1.8% of the full set was active somewhere.
GSTO1 counter = inhibitors of recombinant GSTO1, primary screen, counter-screen for RBBP9 inhibitor project, biochemical, fluorescence polarization; Glutathione S-transferase omega-1 (Homo sapiens), P78417; activity-based probe fluorescence polarization; inhibition, % at 5.96 µM; 1.1% of 300,000 active; AID 1974, 2009;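 active = inhibition above the campaign mean inhibition plus 3 SD, cut at about 35% in these data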;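 also: 0% = GSTO1-1 with DMSO and 100% = wells lacking GSTO1-1 enzyme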
Target sequence (P78417 whole entry, looked up): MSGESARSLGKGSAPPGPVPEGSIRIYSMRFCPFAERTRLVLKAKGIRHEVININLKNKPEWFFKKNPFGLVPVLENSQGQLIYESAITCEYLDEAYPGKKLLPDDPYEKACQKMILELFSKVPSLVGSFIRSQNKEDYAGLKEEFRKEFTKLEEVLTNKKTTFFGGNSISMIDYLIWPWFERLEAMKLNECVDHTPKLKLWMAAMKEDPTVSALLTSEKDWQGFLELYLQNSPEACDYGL
PME-1 inh = PME-1 inhibitors via competitive probe labeling, primary screen, biochemical, fluorescence polarization, FP-Rh probe, HTS; inhibition, % at 5.9 µM; 0.53% of 320,000 active; AID 2130, 2009; recombinant PME-1; Protein phosphatase methylesterase 1 (Homo sapiens), Q9Y570;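 active = inhibition above the campaign mean of all compounds plus 3 SD, cut at about 26% in these data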;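 also: competitive labeling of PME-1 active site by serine hydrolase directed probe; 0% = PME-1 with DMSO and 100% = wells lacking PME-1 enzyme; inhibitors block probe labeling so polarization falls and inhibition rises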
Target sequence (Q9Y570 whole entry, looked up): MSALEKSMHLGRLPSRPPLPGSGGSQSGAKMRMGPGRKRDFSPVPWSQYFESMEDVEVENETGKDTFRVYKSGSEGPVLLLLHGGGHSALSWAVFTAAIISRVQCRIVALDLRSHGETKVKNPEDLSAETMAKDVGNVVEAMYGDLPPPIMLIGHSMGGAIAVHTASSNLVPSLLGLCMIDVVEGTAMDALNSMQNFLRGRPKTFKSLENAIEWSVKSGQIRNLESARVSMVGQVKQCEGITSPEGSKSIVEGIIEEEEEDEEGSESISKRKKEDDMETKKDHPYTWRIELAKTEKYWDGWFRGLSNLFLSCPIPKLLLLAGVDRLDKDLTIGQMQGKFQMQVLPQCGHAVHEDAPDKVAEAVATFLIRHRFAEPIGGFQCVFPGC
Fam108B counter = mouse Fam108B serine hydrolase inhibitors, primary screen, counter-screen for RBBP9 inhibitor project, biochemical, fluorescence polarization. recombinant Fam108B, FP-Rh probe fluorescence polarization. inhibition, % at 9.51 µM. 0.33% of 300,000 active. AID 1947, 2009;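 active = inhibition above the screen mean inhibition plus 3 SD, computed separately per campaign, cut at about 18% in these data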;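 also: inhibitors lower polarization as less probe binds the enzyme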
LYPLA2 inh = LYPLA2 inhibitors, primary screen, counter-screen for PME1 inhibitor project, biochemical, fluorescence polarization, FP-Rh probe ABPP; AID 2177, 2009; inhibition, % at 5.9 µM; Acyl-protein thioesterase 2 (Homo sapiens), O95372; 0.38% of 320,000 active; recombinant LYPLA2;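 active = inhibition above the screen-wide mean plus 3 SD, limit set per campaign, cut at about 26% in these data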;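 also: 0% = LYPLA2 with DMSO and 100% = wells lacking LYPLA2 enzyme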
LYPLA1 counter = LYPLA1 inhibitors, primary screen, counter-screen for PME1 inhibitor project, biochemical, fluorescence polarization, FP-Rh probe ABPP | Acyl-protein thioesterase 1 (Homo sapiens), O75608 | recombinant LYPLA1 | inhibition, % at 5.9 µM | 0.16% of 320,000 active | AID 2174, 2009;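 active = inhibition above the mean of all tested compounds plus 3 SD, set per campaign, cut at about 14% in these data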;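 also: inhibitors block serine hydrolase probe labeling of LYPLA1 so polarization falls; 0% = enzyme with DMSO and 100% = wells lacking LYPLA1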
PAD4 inh = human PAD4 inhibitors, primary screen, biochemical, fluorescence polarization, 1536-well format | inhibition, % at 6.36 µM | recombinant PAD4, RCA probe fluorescence polarization | 0.41% of 330,000 active | Protein-arginine deiminase type-4 (Homo sapiens), Q9UM07;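 active = percent inhibition above a cutoff equal to the mean of all tested compounds plus 3 SD, cut at about 15% in these data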;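 also: 0% = PAD4 with RCA probe and DMSO and 100% = probe without PAD4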
LYPLA2 conf = LYPLA2 inhibitors, retest, confirmation, counter-screen for PME1 inhibitor project, biochemical, fluorescence polarization, FP-Rh probe ABPP. shares compounds with LYPLA2 inh. recombinant LYPLA2. inhibition, % at 5.9 µM. 72% of 1,100 active. AID 2232, 2010;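 active = mean inhibition across replicates above the hit cutoff set in the primary screen, cut at about 26% in these data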;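 also: blocked labeling of the enzyme by serine hydrolase FP-Rh probe lowers polarization; 0% = enzyme with DMSO and 100% = wells lacking LYPLA2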
LYPLA2 ABPP = LYPLA2 inhibitors in proteome, late-stage follow-up, gel-based competitive ABPP, fluorescence, assay provider. shares compounds with LYPLA2 inh. rhLYPLA2 in mouse brain proteome, gel ABPP FP-Rh. inhibition, % at 20 µM. 30% of 150 active. AID 652029, 2013;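 active = inhibition of LYPLA2 enzyme probe labeling above about 50%, limit read from the data; inactive = inhibition below that limit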;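 also: loss of FP-Rh probe labeling of the LYPLA2 gel band measured as band density; 0% = DMSO only control band and 100% = blank gel background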
Active calls of the source: *; x = no result shown.

SMILES	GSTO1 counter	PME-1 inh	Fam108B counter	LYPLA2 inh	LYPLA1 counter	PAD4 inh	LYPLA2 conf	others
CC(=O)Nc1ccc(C(=O)OCC(=O)Nc2c(C)n(C)n(-c3ccccc3)c2=O)cc1	x	x	x	x	x	-5	x
COc1cc(CNCc2ccncc2)cc(Br)c1OCc1ccccc1F	6	-10	9	0	-2	-4	x
COC(CNC(=O)c1ccc2c3c(onc13)-c1ccccc1C2=O)OC	34	6	5	-8	-1	-10	x
CN(CC(=O)Nc1ncn[nH]1)S(=O)(=O)c1cc(Cl)ccc1Cl	-1	-3	0	0	1	-3	x
COc1ccc(C(=O)CC(c2ccccc2)S(=O)(=O)c2ccc(C)cc2)cc1 (stereo not drawn)	1	-5	4	0	0	-1	x
CCN(CC(=O)Nc1cc(Cl)ccc1C)C(=O)c1ccc2c(c1)NC(=O)C(C)S2 (stereo not drawn)	-7	-3	2	9	1	-2	x
O=C(N/N=C\c1ccc(COc2ccc([N+](=O)[O-])cc2)o1)c1ccc(Cl)cc1	-21	-10	-5	-32	-14	-1	x
Cc1nc2ccccc2n(CC(=O)Nc2cc(Cl)cc(Cl)c2)c1=O	-8	-4	0	32*	-2	-6	42*
COc1cccc(NC(=O)CNC(=O)Cn2cnc3sc(C)c(C)c3c2=O)c1	4	0	-2	-8	0	1	x
Cc1ccc(Oc2coc3cc(OC(=O)c4cccs4)ccc3c2=O)cc1	-5	-6	-5	48*	2	1	44*
CC(=O)c1ccc(N2CCN(C(=O)c3noc4c3CSc3ccccc3-4)CC2)cc1	0	0	1	44*	6	-4	17
CC(=C/c1ccc(C(C)C)cc1)/C=N/NC(=O)Cn1nnnc1N	19	-6	-1	40*	1	-6	40*
CCCc1cc(=O)oc2cc(OCC(=O)NCC(O)c3ccccc3)ccc12 (stereo not drawn)	-3	2	1	-1	-1	2	x
CCOc1ccc(C(C)NC(=O)Cc2ccccc2F)cc1OCC (stereo not drawn)	9	-6	2	2	2	2	x
CCS(=O)(=O)c1ccc(O)c(NC(=O)c2cc(-c3ccccn3)nc3ccccc23)c1	x	x	x	x	x	-1	x
COc1ccc(NC(=S)N2CCN(c3ccc([N+](=O)[O-])cc3)CC2)cc1OC	7	5	5	36*	14	-2	29*
O=C1Nc2ccc([N+](=O)[O-])cc2OC1CCN1CCN(Cc2ccc3c(c2)OCO3)CC1 (stereo not drawn)	-3	9	1	72*	1	-2	79*	LYPLA2 ABPP=61*
Nc1nn(-c2ccccc2)c(N)c1N=Nc1ccc2c(c1)OCO2	5	13	14	1	-1	2	x
COc1ccc(C(C(=O)NCC2CCCO2)N(Cc2ccccc2)C(=O)CNC(=O)c2ccco2)cc1OC (stereo not drawn)	3	0	2	-3	4	1	x
Cc1ncc([N+](=O)[O-])n1CC(=O)Nc1ccc(F)cc1	3	-2	1	33*	-3	3	38*
CC(c1cccnc1)N(CCN(C)C)C(=O)Nc1ccc(Cl)cc1 (stereo not drawn)	-3	3	1	3	3	3	x
CC(=O)c1ccc(N2CCN(C(=O)CCCc3nc4ccccc4s3)CC2)cc1	0	5	-1	42*	6	3	44*
CC(C)N(Cc1ccccc1)C(=O)CN1c2cccc3cccc(c23)S1(=O)=O	x	x	x	x	x	-2	x
O=C(O)C1Nc2c(O)cc(Cl)c([N+](=O)[O-])c2C2C=CCC12 (stereo not drawn)	57*	11	79*	35*	-14	-4	-2
O=C1C(=O)N(C2CCS(=O)(=O)C2)C(c2cccc(O)c2)/C1=C(/O)c1ccc(Cl)cc1 (stereo not drawn)	-4	-6	3	5	-1	-5	x
SMILES	GSTO1 counter	PME-1 inh	Fam108B counter	LYPLA2 inh	LYPLA1 counter	PAD4 inh	LYPLA2 conf	others
CC(C)(C)c1ccc(C(=O)N2CCC(C(=O)NC3CCCCCC3)CC2)cc1	-2	1	0	48*	0	-2	54*	LYPLA2 ABPP=20
Cc1ccc2[nH]c(O)c(N=Nc3nc4ccccc4s3)c2c1	8	9	7	-4	-3	3	x
COc1ccccc1NC(=O)Cn1cnc2sc(C(=O)NCc3ccco3)c(C)c2c1=O	-4	-2	-1	64*	0	0	57*	LYPLA2 ABPP=49
O=C(c1ccc(N2CCN(C3CC(=O)N(c4ccc(F)cc4)C3=O)CC2)cc1)c1cccnc1 (stereo not drawn)	3	1	2	35*	6	1	32*
Cc1nc2sc(C(c3ccc(Cl)cc3)N3CCN(c4ccccc4F)CC3)c(O)n2n1 (stereo not drawn)	10	-6	-2	29*	5	0	30*
O=C(Cc1ccc(S(=O)(=O)N2CCOCC2)s1)N1CCN(c2cccc(C(F)(F)F)c2)CC1	1	1	0	40*	1	-2	48*
Cc1cc2c(NC(=O)Nc3ccc(F)cc3)cccc2nn1	-1	1	-4	44*	-9	-8	54*	LYPLA2 ABPP=43
O=C(CCC(=O)N1CCN(c2ccc(Cl)c(Cl)c2)CC1)c1ccccc1	-4	7	-3	37*	13	0	31*
O=C(CCNS(=O)(=O)c1cccs1)N1CCN(c2cccc(C(F)(F)F)c2)CC1	x	2	x	37*	5	-1	28*
O=C(Nc1ccc(N2CCN(C(=O)c3ccc(Cl)cc3)CC2)cc1)c1ccc2c(c1)OCCO2	-2	7	1	58*	4	4	63*	LYPLA2 ABPP=24
CCCCCC1CC(CC(=O)Nc2ccc([N+](=O)[O-])cc2)C(=O)O1 (stereo not drawn)	13	-4	-6	36*	1	-4	31*
COC(=O)C(Cc1ccc(O)cc1)NC(=O)c1ccc2c(c1)OCCO2 (stereo not drawn)	4	-9	-5	-13	-6	-3	x
COC(=O)Cc1ccc(NC(=O)c2ccc3c(c2)C(=O)N(Cc2cccnc2)C3=O)cc1	3	3	2	28*	4	-2	26*
Cc1ccccc1C#N	x	2	x	9	3	-2	x
